Source: PubChem BioAssay (several laboratories)
Rows were chosen to be rich in hits. Some 3.9% of all compounds tested hit in one or more screens of this group.
HSP90 refold inh – inhibitors of HSP90 luciferase refolding in rabbit reticulocyte lysate. luciferase refolding luminescence, 3 h. inhibition, % at 5.6 µM. hit rate 0.91% among 290,000;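 active means inhibition above the screen-wide mean plus 3 SD, computed separately per campaign, cut at about 16% in these data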;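 further: inhibitors lower the luminescence because luciferase stays unfolded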
aSyn UTR inh – MLPCN primary screen, SNCA 5' untranslated region. alpha-synuclein 5'UTR reporter, inhibitor activity. inhibition, % (tested at 7.5 µM). hit rate 0.82% among 300,000; in the data active means inhibition above about 60%; inconclusive means no clear call, values can overlap the other calls;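 further: H4 neuroglioblastoma cells stably carrying SNCA 5'UTR luciferase fusion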
TWEAK Fn14 block – inhibitors of TWEAK-Fn14 interaction signaling. TWEAK-stimulated Fn14 reporter cells, luciferase luminescence, 8 h. hit rate 2% among 360,000. AID 1159606. inhibition, % at 10 µM; in the data active means inhibition above about 50%
HIF-2a block – inhibitors of HIF-2a | 786-0 RCC cells HIF-2a reporter, luciferase luminescence, overnight | inhibition, % at 18.8 µM | hit rate 0.72% among 360,000;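 active means inhibition of the luminescence signal of 40% or more relative to plate controls, in a single-dose primary screen at 18.75 µM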
TROY signal inh – TROY signaling inhibition; Q293 LMP1-TROYcd NF-kB luciferase reporter, 4 h; inhibition, % at 10 µM; hit rate 0.98% among 360,000; AID 1347056;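 active means compounds whose plate-normalised and pattern-corrected inhibition of the luciferase reporter signal at the single screening dose is 50% or more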
TRAIL sens C8 – sensitizes caspase-8 expressing cells to TRAIL; hit rate 1% among 360,000; inhibition (viability loss, TRAIL sensitization), % at 10 µM; AID 624354; NB7+C8 cells + TRAIL, ATPlite viability luminescence;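 active means compounds causing at least 50% loss of cell viability in the single-dose screen, relative to plate controls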
HSP90 inh confirm – HSP90 inhibition, confirmation assay; shares compounds with HSP90 refold inh; rabbit reticulocyte lysate, luciferase refolding luminescence, 3 h; inhibition, % at 5.9 µM; hit rate 64% among 2,300; AID 1846; in the data active means inhibition above about 18%
FLuc counter – blocks native firefly luciferase in HSP90 counter-screen | shares compounds with HSP90 refold inh | purified native firefly luciferase, luminescence | inhibition, % at 5.9 µM | hit rate 48% among 2,300 | AID 1847;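 active means inhibition above the mean inhibition of all tested sample wells plus 3 SD, cut at about 10% in these data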
Target sequence (P08659 whole entry, looked up): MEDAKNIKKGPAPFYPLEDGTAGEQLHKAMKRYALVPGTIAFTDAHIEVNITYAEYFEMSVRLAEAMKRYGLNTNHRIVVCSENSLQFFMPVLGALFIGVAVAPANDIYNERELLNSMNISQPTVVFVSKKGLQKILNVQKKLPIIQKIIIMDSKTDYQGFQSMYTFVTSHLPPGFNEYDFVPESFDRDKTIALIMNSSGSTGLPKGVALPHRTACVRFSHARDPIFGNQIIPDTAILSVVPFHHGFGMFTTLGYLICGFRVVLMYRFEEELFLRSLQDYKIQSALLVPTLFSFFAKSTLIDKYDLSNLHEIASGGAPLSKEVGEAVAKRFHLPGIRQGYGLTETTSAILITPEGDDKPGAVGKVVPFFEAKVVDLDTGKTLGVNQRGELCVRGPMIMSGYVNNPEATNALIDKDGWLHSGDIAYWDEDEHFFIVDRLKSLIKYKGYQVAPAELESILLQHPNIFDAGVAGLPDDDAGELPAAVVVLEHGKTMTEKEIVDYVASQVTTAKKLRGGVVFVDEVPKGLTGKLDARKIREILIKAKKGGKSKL
Of the large screens only hits and unclear results are named; the others gave an inactive call (follow-up assays come after a bar, where shown).

CN(Cc1ccc(Cl)cc1)C(c1cc2ccccc2o1)c1nnnn1C(C)(C)C (stereo not drawn)	none (no result: HSP90 refold inh, aSyn UTR inh)
CN(C)c1cccc(C(=O)N/N=C/c2ccccc2F)c1	HSP90 refold inh 36, TWEAK Fn14 block 89, TROY signal inh 56, TRAIL sens C8 79 (no result: aSyn UTR inh) | HSP90 inh confirm 73 | FLuc counter 60
CC(C)Oc1ccc(C(=O)Nc2nc3ccccc3[nH]2)cc1	HSP90 refold inh 83, aSyn UTR inh 81, TWEAK Fn14 block 98, HIF-2a block 55, TROY signal inh 82, TRAIL sens C8 92 | HSP90 inh confirm 90 | FLuc counter 85
O=C(CN1CCN(C(=O)C2CCN(C(=O)/C=C/c3ccccc3)CC2)CC1)Nc1ccc(F)cc1	none (no result: HSP90 refold inh, aSyn UTR inh)
Cc1[nH]c2ccccc2c1/C=N/Nc1cccc(C(=O)O)c1	HSP90 refold inh 54 | HSP90 inh confirm 54 | FLuc counter 41
CCOc1ccc(-c2nc(CSCC(=O)N3CCN(C(=O)c4ccco4)CC3)c(C)o2)cc1	HSP90 refold inh 37 | HSP90 inh confirm 46 | FLuc counter inactive
CC(NC(=O)CCNC(=O)c1ccc(C(C)(C)C)cc1)c1ccccc1 (stereo not drawn)	none (no result: HSP90 refold inh, aSyn UTR inh)
COc1ccccc1N1CCN(/N=C/c2ccc(C(=O)O)cc2)CC1	HSP90 refold inh 46 | HSP90 inh confirm 60 | FLuc counter 39
COc1cccc2c1C(=O)C=C(C)C2=O	none
Cc1ccc(N(CC(=O)N2CCN(c3ccccc3F)CC2)S(=O)(=O)c2c(C)noc2C)cc1	none
O=C(Nc1nc2ccccc2[nH]1)c1ccccc1F	HSP90 refold inh 84, aSyn UTR inh 108, TWEAK Fn14 block 102, HIF-2a block 75, TROY signal inh 84, TRAIL sens C8 90 | HSP90 inh confirm 95 | FLuc counter 88
COc1ccc(Cl)cc1C(=O)Nc1nc2ccccc2[nH]1	HSP90 refold inh 71, aSyn UTR inh 89, TWEAK Fn14 block 95, TROY signal inh 71, TRAIL sens C8 81 | HSP90 inh confirm 87 | FLuc counter 77
Nc1ccn([C@@H]2O[C@H](C(=O)NCC(F)(F)F)[C@@H](O)[C@H]2O)c(=O)n1	none (no result: HSP90 refold inh, aSyn UTR inh)
O=c1oc2ccc(Cl)cc2nc1/C=C(\O)c1ccco1	HSP90 refold inh 82 | HSP90 inh confirm 79 | FLuc counter inactive
CCOc1ccc(C(=O)Nc2nc3ccccc3[nH]2)cc1OCC	none
COc1ccc(/C(C)=N/NC(=O)Cn2nc([N+](=O)[O-])cc2C)cc1	HSP90 refold inh 30 | HSP90 inh confirm inactive | FLuc counter inactive
COc1ccc(NC(=O)c2noc3c2CCC3)cc1	HSP90 refold inh 27, TWEAK Fn14 block 58 | HSP90 inh confirm 20 | FLuc counter 31
C/C(=N\Nc1nc(C(=O)O)cs1)c1ccccc1	HSP90 refold inh 29 (no result: TWEAK Fn14 block, HIF-2a block, TROY signal inh, TRAIL sens C8) | HSP90 inh confirm inactive | FLuc counter inactive
CCC(C)[C@H](NC(=O)[C@H](Cc1ccccc1)n1c(=O)[nH]c2ccccc2c1=O)C(=O)NCC1CCC(C(=O)O)CC1 (stereo partly drawn)	none
Cc1ccsc1C(=O)Nc1nc2ccccc2[nH]1	HSP90 refold inh 22, TRAIL sens C8 60 | HSP90 inh confirm 38 | FLuc counter 29
Cc1ccc(N=Nc2cc(C)ccc2N)cc1	HSP90 refold inh 26, aSyn UTR inh inconclusive, TRAIL sens C8 69 | HSP90 inh confirm 63 | FLuc counter 61
O=C(O)/C(=C\c1ccc(-c2ccccc2[N+](=O)[O-])o1)c1ccccc1	HSP90 refold inh 34 | HSP90 inh confirm inactive | FLuc counter inactive
O=C(Nc1cccc(O)c1)c1noc2c1CCCCC2	HSP90 refold inh 60, aSyn UTR inh inconclusive, TWEAK Fn14 block 81, TROY signal inh 59, TRAIL sens C8 60 | HSP90 inh confirm 69 | FLuc counter 57
COc1ccc2[nH]c(C(=O)Nc3cccc(C)n3)cc2c1	HSP90 refold inh 23, TRAIL sens C8 55 | HSP90 inh confirm 30 | FLuc counter 19
N#Cc1c(N)n(-c2ccc(N)cc2)c2nc3ccccc3nc12	none
COc1ccccc1CCn1cnc(Cc2ccccc2)c1C(C)C	none (no result: HSP90 refold inh, aSyn UTR inh)
C[C@H](CO)N1C[C@H](C)[C@H](CN(C)C(=O)C2CC2)OCc2cnnn2CCCC1=O	none (no result: HSP90 refold inh, aSyn UTR inh)
COc1ccc(-c2oc3c(c2-c2cnc(OC)nc2)C(O)CC3)cc1 (stereo not drawn)	none (no result: HSP90 refold inh, aSyn UTR inh)
